This is an account of results in PubChem BioAssay (NCI).

Molecules are shown by their SMILES. The panel holds about 83,000 compounds, 20% with a hit somewhere; the sample as a whole holds those more often.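 Step 1: grow cells in 96-well plates. Step 2: add test compound at a single concentration. Step 3: incubate 48 h. Step 4: record percent growth.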 Unmarked numbers belong to inactive results. Activity calls are given as the source filed them. How the source made its calls: active means growth percent below 10; inactive means the rest.

Some test systems named below: SR leukemia; RPMI-8226 leukemia; OVCAR-8 ovarian; OVCAR-5 ovarian; OVCAR-4 ovarian; SK-OV-3 ovarian; IGROV1 ovarian; OVCAR-3 ovarian; HS 578T breast; NCI/ADR-RES ovarian; T-47D breast; BT-549 breast; MDA-MB-435 melanoma; SW-620 colon; MCF7 breast; HCT-116 colon; HCC-2998 colon; KM12 colon.
Common to all, as to assay: NCI-60 one-dose screen, 48 h (100 = growth as untreated, 0 = no growth, -100 = all killed)
What all share (conditions): 10 µM unless noted

`CCN(CC)CCOC(=O)Nc1ccccc1Cl`: the growth was 102% in the test on SR leukemia; 88.8% in the test with RPMI-8226 leukemia; 104% in the test with OVCAR-8 ovarian; 110% with OVCAR-5 ovarian; 120% in the test on OVCAR-4 ovarian; 108% in the test with SK-OV-3 ovarian. For the same molecule, the growth is 101% in the test on IGROV1 ovarian; 108% in the test with OVCAR-3 ovarian; 109% with HS 578T breast; 110% in the test with NCI/ADR-RES ovarian; 98.6% with T-47D breast; 81.3% in the test on BT-549 breast. Moreover, the growth in the test on MDA-MB-435 melanoma was 108%; in the test with SW-620 colon it was 101%; in the test with MCF7 breast, 101%; in the test with HCT-116 colon, 72.7%; in the test with HCC-2998 colon it was 101%; in the test with KM12 colon, 103%.
`CCOC(=O)c1c(C)nc2c(c1N)/C(=C/c1cc(OC)c(OC)c(OC)c1)C(=O)N2c1ccc(OC)cc1`: the growth in the test on SR leukemia was 12.4%; with RPMI-8226 leukemia it was -6.44% (active); with OVCAR-8 ovarian, 37.7%; with OVCAR-5 ovarian it was 85.7%; in the test with OVCAR-4 ovarian, 87%; in the test on SK-OV-3 ovarian it was 105%. The growth in the test on IGROV1 ovarian is 33.6%; in the test with OVCAR-3 ovarian it was 42.1%; with HS 578T breast it was 95.1%; in the test with NCI/ADR-RES ovarian, 34.7%; with T-47D breast, 73.2%; in the test with BT-549 breast, 46.7%. Further, the growth in the test with MDA-MB-435 melanoma is 49.5%; in the test with SW-620 colon, 30.9%; with MCF7 breast, 14.6%; with HCT-116 colon, -0.0724% (active); in the test on HCC-2998 colon, 95.9%; in the test with KM12 colon, 43.7%.
In the case of `CSc1nc(N)c(CNC(C)c2ccccc2)c(=O)n1C` (configuration not stated), the growth is 103% with SR leukemia; 109% with RPMI-8226 leukemia; 97.9% in the test with OVCAR-8 ovarian; 91.7% in the test with OVCAR-5 ovarian; 104% with OVCAR-4 ovarian; 97.5% with SK-OV-3 ovarian. The growth is 101% in the test with IGROV1 ovarian; 110% with OVCAR-3 ovarian; 99.6% in the test with HS 578T breast; 100% in the test on NCI/ADR-RES ovarian; 97.2% in the test with T-47D breast; 96.1% with BT-549 breast. Besides, the growth is 98.4% in the test on MDA-MB-435 melanoma; 107% in the test on SW-620 colon; 93.5% in the test on MCF7 breast; 92.2% with HCT-116 colon; 101% in the test on HCC-2998 colon; 106% with KM12 colon.
Turning to `CN(C)c1ccc(C#Cc2c(F)cccc2Cl)cc1`, the growth was 94.3% in the test with SR leukemia; 91.3% in the test on RPMI-8226 leukemia; 93.2% with OVCAR-8 ovarian; 99.2% in the test with OVCAR-5 ovarian; 72% in the test on OVCAR-4 ovarian; 79% in the test on SK-OV-3 ovarian. In addition, the growth in the test on IGROV1 ovarian was 47.2%; with OVCAR-3 ovarian, 90.6%; in the test with HS 578T breast, 94.5%; in the test with NCI/ADR-RES ovarian, 85.3%; in the test with T-47D breast, 41.8%; with BT-549 breast, 98.2%. Moreover, the growth is 99.8% in the test with MDA-MB-435 melanoma; 96% with SW-620 colon; 39.5% in the test on MCF7 breast; 84.8% with HCT-116 colon; 76.2% in the test with HCC-2998 colon; 85.4% in the test on KM12 colon.
In the case of `CCNCCNc1cc(C2CCCC2)c(C#N)c2nc3ccccc3n12`, the growth was -4.31% (active) in the test with SR leukemia; 1.72% (active) in the test on RPMI-8226 leukemia; 28.6% in the test with OVCAR-8 ovarian; 71.2% in the test with OVCAR-5 ovarian; -13.5% (active) in the test on OVCAR-4 ovarian; 40.5% in the test with SK-OV-3 ovarian. Also, the growth is 43.7% with IGROV1 ovarian; -82% (active) in the test on OVCAR-3 ovarian; -6.97% (active) in the test with HS 578T breast; 33.1% in the test on NCI/ADR-RES ovarian; 13.8% in the test with T-47D breast; 9.57% (active) in the test on BT-549 breast. Moreover, the growth with MDA-MB-435 melanoma is 11.2%; in the test with SW-620 colon it was 8.01% (active); in the test with MCF7 breast, 29.6%; in the test with HCT-116 colon it was 1.61% (active); in the test with HCC-2998 colon, 32.7%; with KM12 colon it was 35%.
In the case of `CCCCCCNc1cc(C)nc2ccc(OC)cc12`, the growth with SR leukemia was 23.2%; in the test with RPMI-8226 leukemia, 34.4%; with OVCAR-8 ovarian, 65.3%; in the test on OVCAR-5 ovarian, 64.4%; in the test with OVCAR-4 ovarian, 55%; with SK-OV-3 ovarian, 73.8%. The growth with IGROV1 ovarian was 55.5%; in the test on OVCAR-3 ovarian, 65.8%; in the test with HS 578T breast, 87%; with NCI/ADR-RES ovarian, 45.1%; with T-47D breast, 52.1%; with BT-549 breast it was 75.5%. For the same molecule, the growth with MDA-MB-435 melanoma is 64.6%; with SW-620 colon, 68.7%; with MCF7 breast it was 58.8%; in the test with HCT-116 colon it was 28.5%; in the test with HCC-2998 colon it was 48.4%; in the test with KM12 colon, 66.3%.
In the case of `O=C(Oc1ccc([N+](=O)[O-])cc1)c1ccc(CBr)cc1`, the growth with SR leukemia is 74.7%; in the test with RPMI-8226 leukemia, 81.6%; in the test with OVCAR-8 ovarian, 96.2%; in the test with OVCAR-5 ovarian it was 103%; in the test with OVCAR-4 ovarian it was 111%; in the test on SK-OV-3 ovarian, 147%. Further, the growth was 90.7% with IGROV1 ovarian; 114% in the test with OVCAR-3 ovarian; 96.7% in the test with HS 578T breast; 99.3% with NCI/ADR-RES ovarian; 125% with T-47D breast; 105% with BT-549 breast. In addition, the growth in the test with MDA-MB-435 melanoma is 98.8%; with SW-620 colon, 94.9%; with MCF7 breast, 75.1%; in the test with HCT-116 colon, 87.8%; in the test with HCC-2998 colon it was 103%; with KM12 colon it was 103%.
As for `O[C@H]1CO[C@H]2[C@@H]1OC[C@@H]2Oc1ccc(Nc2nc(Nc3ccc(F)c(Cl)c3)ncc2F)cc1Cl`, the growth in the test with SR leukemia is 110%; in the test with RPMI-8226 leukemia it was 116%; with OVCAR-8 ovarian it was 111%; in the test with OVCAR-5 ovarian, 105%; in the test on OVCAR-4 ovarian it was 96.9%; in the test with SK-OV-3 ovarian it was 110%. Besides, the growth in the test on IGROV1 ovarian was 102%; in the test on OVCAR-3 ovarian it was 103%; in the test with HS 578T breast, 98.7%; with NCI/ADR-RES ovarian, 97.6%; in the test with T-47D breast, 110%; in the test on BT-549 breast, 105%. The growth is 93.1% in the test with MDA-MB-435 melanoma; 88.3% with MCF7 breast; 105% with HCT-116 colon; 101% with HCC-2998 colon; 108% with KM12 colon.
On to `CSc1nc2sc3cc(Cl)ccc3n2c(=N)c1C#N`, for which the growth in the test with SR leukemia is 56.8%; in the test on RPMI-8226 leukemia it was 83.5%; with OVCAR-8 ovarian, 56.9%; in the test on OVCAR-5 ovarian it was 107%; in the test on OVCAR-4 ovarian, 45.4%; in the test on SK-OV-3 ovarian it was 72.4%. Moreover, the growth is 96.7% in the test with IGROV1 ovarian; 101% in the test on OVCAR-3 ovarian; 24.8% with HS 578T breast; 58.4% in the test on NCI/ADR-RES ovarian; 70% in the test with T-47D breast; 96.9% in the test on MDA-MB-435 melanoma. Moreover, the growth with MCF7 breast is 49%; with HCT-116 colon, 92.9%; in the test on HCC-2998 colon, 86.8%; with KM12 colon, 19.8%.
For the molecule `NC(=S)N/N=C/C(=O)O`, the growth with SR leukemia is 62.9%; with RPMI-8226 leukemia it was 48.1%; in the test on OVCAR-8 ovarian, 81.9%; in the test on OVCAR-5 ovarian, 102%; with OVCAR-4 ovarian, 75.3%; in the test on SK-OV-3 ovarian it was 108%. The growth in the test with IGROV1 ovarian was -32.7% (active); with OVCAR-3 ovarian it was 26.1%; in the test with HS 578T breast it was 84.3%; in the test on NCI/ADR-RES ovarian, 88.7%; in the test on T-47D breast, 40.9%; with BT-549 breast, 95%. In addition, the growth in the test on MDA-MB-435 melanoma was 92.5%; in the test with SW-620 colon it was 65.7%; in the test on MCF7 breast it was 11.7%; with HCT-116 colon, 6.98% (active); with HCC-2998 colon it was 104%; with KM12 colon, 99.4%.
